# Measured values: PubChem BioAssay (NCI)
# About 79,000 compounds went through this panel and 15% of them were active in at least one assay; those are over-represented in the sample as a whole. Unmarked numbers belong to inactive results. Calls of active or inactive are those of the source. No stated cut-off is given here; in the data, active means growth inhibition above about 70%; inactive means the rest.
# How the values were obtained:
# [1] = NCI Yeast Anticancer Drug Screen. Data for the rad52 strain (AID 147);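 further: 0% = growth of vehicle-treated control cultures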; conditions: S. cerevisiae rad52 mutant growth inhibition, stronger effect = higher value
# Procedure, shortened: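 The repair-mutant yeast strain was incubated with compounds, then growth was read and inhibition derived relative to vehicle.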
# [2] = NCI Yeast Anticancer Drug Screen. Data for the wt1 strain (AID 149);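 further: 0% = growth of vehicle-treated wt1 cultures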; conditions: S. cerevisiae wt1 strain (SPY 50644) growth inhibition, stronger effect = higher value
# Procedure, shortened: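 Measured: growth of wt1 yeast under compound versus vehicle treatment, reported as inhibition.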
# [3] = NCI Yeast Anticancer Drug Screen. Data for the rad50EPP+ strain (AID 151);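 further: 0% = growth of vehicle-treated control cultures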; conditions: S. cerevisiae rad50 mutant strain, stronger effect = higher value
# Procedure, shortened: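 Vehicle-normalised growth inhibition; rad50EPP+ yeast strain, altered in DNA damage repair, compound-treated.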
# [4] = NCI Yeast Anticancer Drug Screen. Data for the mgt1 strain (AID 153); conditions: S. cerevisiae mgt1 mutant growth inhibition, stronger effect = higher value
# Procedure, shortened: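 Vehicle-normalized growth inhibition is determined in mgt1 yeast, a strain selected for a defined alteration in DNA repair or cell cycle control.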
# [5] = NCI Yeast Anticancer Drug Screen. Data for the rad50 strain (AID 155);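 further: 0% = growth of vehicle-only cultures of the same strain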; conditions: S. cerevisiae rad50 strain growth inhibition, stronger effect = higher value
# Procedure, shortened: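 Growth of the mutant yeast was measured after compound exposure and referenced to vehicle-treated cultures.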
# [6] = NCI Yeast Anticancer Drug Screen. Data for the mec2-1 strain (AID 157); conditions: S. cerevisiae mec2-1 strain, stronger effect = higher value
# Procedure, shortened: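 Mutant yeast (mec2-1) grown with compound; growth inhibition relative to vehicle control reported.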
# [7] = NCI Yeast Anticancer Drug Screen. Data for the rad14 strain (AID 159);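 further: 0% = growth of vehicle-treated control cultures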; conditions: S. cerevisiae rad14 strain growth inhibition, stronger effect = higher value
# Procedure, shortened: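 Here, inhibition of yeast growth was measured after compound exposure, using a strain with a genetic defect in DNA damage repair and vehicle-treated cultures as the reference.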
# [8] = NCI Yeast Anticancer Drug Screen. Data for the sgs1 mgt1 strain (AID 161);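 further: 0% = growth of cultures given vehicle only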; conditions: S. cerevisiae sgs1 mgt1 strain, stronger effect = higher value
# Procedure, shortened: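 Percent growth inhibition was derived by comparing compound-exposed mutant yeast with vehicle-exposed cultures. The strain carries alterations in DNA damage repair.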
# [9] = NCI Yeast Anticancer Drug Screen. Data for the CLN2oe strain (AID 163);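 further: 0% = growth of vehicle-only control cultures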; conditions: S. cerevisiae CLN2oe strain, stronger effect = higher value
# Procedure, shortened: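 Compounds are applied to yeast harbouring a defined cell-cycle control change; reduced growth compared with vehicle-treated controls gives the value.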
# [10] = NCI Yeast Anticancer Drug Screen. Data for the cln2 rad14 strain (AID 165);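 further: 0% = growth equal to vehicle treated cultures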; conditions: S. cerevisiae cln2 rad14 strain, stronger effect = higher value
# Procedure, shortened: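 Readout is yeast growth inhibition versus vehicle-treated controls, using a strain with cln2 and rad14 alterations exposed to compound.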
# [11] = NCI Yeast Anticancer Drug Screen. Data for the bub3 strain (AID 167); conditions: S. cerevisiae bub3 mutant strain, stronger effect = higher value
# Procedure, shortened: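 Whole-cell yeast assay. The mutant strain was incubated with compounds, and growth inhibition was determined by comparison with vehicle-treated cells.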
# [12] = NCI Yeast Anticancer Drug Screen. Data for the wt2 strain (AID 169);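 further: 0% = growth of vehicle-treated yeast cultures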; conditions: S. cerevisiae wt2 strain growth inhibition, stronger effect = higher value
# Procedure, shortened: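 Against vehicle-treated controls, the growth of yeast exposed to each compound was compared, and the inhibition was recorded.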
# [13] = NCI Yeast Anticancer Drug Screen. Data for the mlh1 strain (AID 171);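 further: 0% = growth of vehicle-treated control cultures of the same strain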; conditions: S. cerevisiae mlh1 strain growth inhibition, stronger effect = higher value
# Procedure, shortened: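 Measured: yeast growth. Reference: vehicle-treated controls. Organism: strain with a defined alteration affecting DNA damage repair or cell cycle control, treated with compound.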
# [14] = NCI Yeast Anticancer Drug Screen. Data for the sgs1 strain (AID 173);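 further: 0% = growth of vehicle-only control cultures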; conditions: S. cerevisiae sgs1 mutant, stronger effect = higher value
# Procedure, shortened: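 Each compound was added to cultures of the altered yeast strain. Growth was recorded, and inhibition was derived by comparison with vehicle controls.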
# [15] = NCI Yeast Anticancer Drug Screen. Data for the mlh1 rad18 strain (AID 175); conditions: S. cerevisiae mlh1 rad18 strain growth inhibition, stronger effect = higher value
# Procedure, shortened: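 Genetically defined yeast (DNA repair-deficient) exposed to compounds; growth inhibition determined relative to vehicle.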
# [16] = NCI Yeast Anticancer Drug Screen. Data for the rad18 strain (AID 177); conditions: S. cerevisiae rad18 mutant growth inhibition, stronger effect = higher value
# Procedure, shortened: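 Vehicle-treated cultures served as the baseline for scoring compound-induced growth inhibition in DNA-repair-mutant yeast.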
# [17] = at 5.0 µM (retest, dose inferred, filed as 0.5)
# [18] = at 50.0 µM (retest, dose inferred, filed as 5.0)
smiles,measurement,setting,value
O=C1C(Cl)=C(Cl)C(Cl)(Cl)C(Cl)C1(Cl)Cl (stereo not drawn),growth inhibition,[1]; at 1.2 µM,14%
same,growth inhibition,[1]; at 3.7 µM,27%
same,growth inhibition,[1]; at 11.0 µM,71% (active)
same,growth inhibition,[1]; at 33.0 µM,99% (active)
same,growth inhibition,[1]; at 100.0 µM,99% (active)
same,growth inhibition,[2]; at 1.2 µM,2%
same,growth inhibition,[2]; at 3.7 µM,5%
same,growth inhibition,[2]; at 11.0 µM,21%
same,growth inhibition,[2]; at 33.0 µM,94% (active)
same,growth inhibition,[2]; at 100.0 µM,99% (active)
same,growth inhibition,[3]; at 1.2 µM,20%
same,growth inhibition,[3]; at 3.7 µM,34%
same,growth inhibition,[3]; at 11.0 µM,58%
same,growth inhibition,[3]; at 33.0 µM,90% (active)
same,growth inhibition,[3]; at 100.0 µM,99% (active)
same,growth inhibition,[4]; at 1.2 µM,5%
same,growth inhibition,[4]; at 3.7 µM,25%
same,growth inhibition,[4]; at 11.0 µM,45%
same,growth inhibition,[4]; at 33.0 µM,99% (active)
same,growth inhibition,[4]; at 100.0 µM,99% (active)
same,growth inhibition,[5]; at 1.2 µM,16%
same,growth inhibition,[5]; at 3.7 µM,26%
same,growth inhibition,[5]; [17],21%
same,growth inhibition,[5]; at 11.0 µM,58%
same,growth inhibition,[5]; at 33.0 µM,99% (active)
same,growth inhibition,[5]; [18],98% (active)
same,growth inhibition,[5]; at 50.0 µM,99.3% (active)
same,growth inhibition,[5]; at 100.0 µM,99% (active)
same,growth inhibition,[6]; at 1.2 µM,8%
same,growth inhibition,[6]; at 3.7 µM,29%
same,growth inhibition,[6]; [17],22%
same,growth inhibition,[6]; at 11.0 µM,49%
same,growth inhibition,[6]; at 33.0 µM,99% (active)
same,growth inhibition,[6]; [18],99% (active)
same,growth inhibition,[6]; at 50.0 µM,99.5% (active)
same,growth inhibition,[6]; at 100.0 µM,99% (active)
same,growth inhibition,[7]; at 1.2 µM,17%
same,growth inhibition,[7]; at 3.7 µM,25%
same,growth inhibition,[7]; at 11.0 µM,44%
same,growth inhibition,[7]; at 33.0 µM,99% (active)
same,growth inhibition,[7]; at 100.0 µM,99% (active)
same,growth inhibition,[8]; [17],30%
same,growth inhibition,[8]; [18],99% (active)
same,growth inhibition,[8]; at 50.0 µM,99.6% (active)
same,growth inhibition,[9]; at 1.2 µM,15%
same,growth inhibition,[9]; at 3.7 µM,38%
same,growth inhibition,[9]; at 11.0 µM,54%
same,growth inhibition,[9]; at 33.0 µM,99% (active)
same,growth inhibition,[9]; at 100.0 µM,99% (active)
same,growth inhibition,[10]; [17],9%
same,growth inhibition,[10]; [18],96% (active)
same,growth inhibition,[10]; at 50.0 µM,96.8% (active)
same,growth inhibition,[11]; at 1.2 µM,11%
same,growth inhibition,[11]; at 3.7 µM,28%
same,growth inhibition,[11]; [17],5%
same,growth inhibition,[11]; at 11.0 µM,59%
same,growth inhibition,[11]; at 33.0 µM,99% (active)
same,growth inhibition,[11]; [18],98% (active)
same,growth inhibition,[11]; at 50.0 µM,99.5% (active)
same,growth inhibition,[11]; at 100.0 µM,97% (active)
same,growth inhibition,[12]; at 1.2 µM,-14%
same,growth inhibition,[12]; at 3.7 µM,-6%
same,growth inhibition,[12]; at 11.0 µM,54%
same,growth inhibition,[12]; at 33.0 µM,100% (active)
same,growth inhibition,[12]; at 100.0 µM,99% (active)
same,growth inhibition,[13]; at 1.2 µM,12%
same,growth inhibition,[13]; at 3.7 µM,26%
same,growth inhibition,[13]; at 11.0 µM,66%
same,growth inhibition,[13]; at 33.0 µM,99% (active)
same,growth inhibition,[13]; at 100.0 µM,99% (active)
same,growth inhibition,[14]; at 1.2 µM,-7%
same,growth inhibition,[14]; at 3.7 µM,36%
same,growth inhibition,[14]; at 11.0 µM,81% (active)
same,growth inhibition,[14]; at 33.0 µM,100% (active)
same,growth inhibition,[14]; at 100.0 µM,99% (active)
same,growth inhibition,[15]; [17],26%
same,growth inhibition,[15]; [18],99% (active)
same,growth inhibition,[15]; at 50.0 µM,99.4% (active)
same,growth inhibition,[16]; at 1.2 µM,40%
same,growth inhibition,[16]; at 3.7 µM,73% (active)
same,growth inhibition,[16]; at 11.0 µM,90% (active)
same,growth inhibition,[16]; at 33.0 µM,99% (active)
same,growth inhibition,[16]; at 100.0 µM,99% (active)
